# Measured values: PubChem BioAssay AID1508601 (ICCB-Longwood Screening Facility, Harvard Medical School, 2020)
# Among all 5,700 compounds or so, about 85 (1%) were called active. No stated cut-off is given here; in the data, active means p53-positive nuclei above about 36% (passing the limit was not always enough); inactive means the rest. For the sample, actives were picked, then their nearest neighbours and some compounds at random.
# Legend:
# [1] = p53 stabilisation in HPV-positive human cells, imaging, p53-positive nuclei imaging, 24 h, 48 h (AID 1508601); settings: 24/48 h
# [2] = molecular target: Cellular tumor antigen p53 (Homo sapiens) (UniProt P04637); assay: as above; settings: 24/48 h, stronger effect = higher value
# [3] = measured here: cell number at 24 h, Library stock concentration: 10 mM
# [4] = measured here: cell number at 24 h, concentration not given here
# [5] = measured here: cell number at 48 h, Library stock concentration: 10 mM
# [6] = measured here: cell number at 48 h, concentration not given here
# [7] = Library stock concentration: 10 mM
# [8] = measured here: p53 positive nuclei at 24 h, Library stock concentration: 10 mM
# [9] = measured here: p53 positive nuclei at 24 h, concentration not given here
# [10] = measured here: cell number at 24 h, Library stock concentration: 3.33 mM
# [11] = measured here: cell number at 48 h, Library stock concentration: 3.33 mM
# [12] = Library stock concentration: 3.33 mM
# [13] = measured here: p53 positive nuclei at 24 h, Library stock concentration: 3.33 mM
# Chain of Cellular tumor antigen p53 (Homo sapiens) (P04637 whole entry, looked up): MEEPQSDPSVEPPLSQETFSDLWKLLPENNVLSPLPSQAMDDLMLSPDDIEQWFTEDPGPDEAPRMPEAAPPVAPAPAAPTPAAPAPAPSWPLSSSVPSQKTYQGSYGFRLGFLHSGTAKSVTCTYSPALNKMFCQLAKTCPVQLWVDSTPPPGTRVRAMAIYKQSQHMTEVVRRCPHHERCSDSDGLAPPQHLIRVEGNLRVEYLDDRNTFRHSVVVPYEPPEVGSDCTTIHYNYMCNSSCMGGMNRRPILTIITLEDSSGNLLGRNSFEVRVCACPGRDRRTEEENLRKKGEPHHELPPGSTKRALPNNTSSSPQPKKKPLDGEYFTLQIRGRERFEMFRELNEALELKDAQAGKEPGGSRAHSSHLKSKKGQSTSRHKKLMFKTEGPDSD
smiles,measurement,setting,value
CC[n+]1c(-c2ccccc2)c2cc(N)ccc2c2ccc(N)cc21,"nuclei count, normalised","[1]; measured here: cell number at 24 h, Library stock concentration: 500 nM",102%
same,"nuclei count, normalised","[1]; measured here: cell number at 24 h, Library stock concentration: 1.5 uM",108%
same,"nuclei count, normalised","[1]; measured here: cell number at 24 h, Library stock concentration: 4.6 uM",106%
same,"nuclei count, normalised","[1]; measured here: cell number at 24 h, Library stock concentration: 13.7 uM",111%
same,"nuclei count, normalised","[1]; measured here: cell number at 24 h, Library stock concentration: 41 uM",111%
same,"nuclei count, normalised","[1]; measured here: cell number at 24 h, Library stock concentration: 123 uM",102%
same,"nuclei count, normalised","[1]; measured here: cell number at 24 h, Library stock concentration: 370 uM",117%
same,"nuclei count, normalised","[1]; measured here: cell number at 24 h, Library stock concentration: 1.111 mM",107%
same,"nuclei count, normalised","[1]; measured here: cell number at 24 h, Library stock concentration: 3.333 mM",105%
same,"nuclei count, normalised",[1]; [3],83.1%
same,"nuclei count, normalised",[1]; [4],104%
same,"nuclei count, normalised","[1]; measured here: cell number at 48 h, Library stock concentration: 500 nM",104%
same,"nuclei count, normalised","[1]; measured here: cell number at 48 h, Library stock concentration: 1.5 uM",109%
same,"nuclei count, normalised","[1]; measured here: cell number at 48 h, Library stock concentration: 4.6 uM",106%
same,"nuclei count, normalised","[1]; measured here: cell number at 48 h, Library stock concentration: 13.7 uM",109%
same,"nuclei count, normalised","[1]; measured here: cell number at 48 h, Library stock concentration: 41 uM",109%
same,"nuclei count, normalised","[1]; measured here: cell number at 48 h, Library stock concentration: 123 uM",99.5%
same,"nuclei count, normalised","[1]; measured here: cell number at 48 h, Library stock concentration: 370 uM",104%
same,"nuclei count, normalised","[1]; measured here: cell number at 48 h, Library stock concentration: 1.111 mM",99.7%
same,"nuclei count, normalised","[1]; measured here: cell number at 48 h, Library stock concentration: 3.333 mM",98.5%
same,"nuclei count, normalised",[1]; [5],75.3%
same,"nuclei count, normalised",[1]; [6],97.4%
same,"p53-positive nuclei, normalised",[2]; Library stock concentration: 500 nM,0.0282% (inactive)
same,"p53-positive nuclei, normalised",[2]; Library stock concentration: 1.5 uM,0.101% (inactive)
same,"p53-positive nuclei, normalised",[2]; Library stock concentration: 4.6 uM,-0.0128% (inactive)
same,"p53-positive nuclei, normalised",[2]; Library stock concentration: 13.7 uM,-0.0168% (inactive)
same,"p53-positive nuclei, normalised",[2]; Library stock concentration: 41 uM,0.329% (inactive)
same,"p53-positive nuclei, normalised",[2]; Library stock concentration: 123 uM,3.12% (inactive)
same,"p53-positive nuclei, normalised",[2]; Library stock concentration: 370 uM,7.73% (inactive)
same,"p53-positive nuclei, normalised",[2]; Library stock concentration: 1.111 mM,12.2% (inactive)
same,"p53-positive nuclei, normalised",[2]; Library stock concentration: 3.333 mM,19.5% (inactive)
same,"p53-positive nuclei, normalised",[2]; [7],103% (active)
same,"p53-positive nuclei, normalised",[2]; concentration not given here,34.3% (inactive)
same,"p53-positive nuclei, normalised","[2]; measured here: p53 positive nuclei at 24 h, Library stock concentration: 500 nM",0.0668%
same,"p53-positive nuclei, normalised","[2]; measured here: p53 positive nuclei at 24 h, Library stock concentration: 1.5 uM",0.166%
same,"p53-positive nuclei, normalised","[2]; measured here: p53 positive nuclei at 24 h, Library stock concentration: 4.6 uM",-0.00293%
same,"p53-positive nuclei, normalised","[2]; measured here: p53 positive nuclei at 24 h, Library stock concentration: 13.7 uM",-0.0711%
same,"p53-positive nuclei, normalised","[2]; measured here: p53 positive nuclei at 24 h, Library stock concentration: 41 uM",0.21%
same,"p53-positive nuclei, normalised","[2]; measured here: p53 positive nuclei at 24 h, Library stock concentration: 123 uM",1.53%
same,"p53-positive nuclei, normalised","[2]; measured here: p53 positive nuclei at 24 h, Library stock concentration: 370 uM",4.81%
same,"p53-positive nuclei, normalised","[2]; measured here: p53 positive nuclei at 24 h, Library stock concentration: 1.111 mM",11.9%
same,"p53-positive nuclei, normalised","[2]; measured here: p53 positive nuclei at 24 h, Library stock concentration: 3.333 mM",38.2%
same,"p53-positive nuclei, normalised",[2]; [8],127%
same,"p53-positive nuclei, normalised",[2]; [9],45.3%
CCCCC/C=C\C/C=C\C/C=C\C/C=C\CCCC(=O)N[C@H](C)COP(=O)(O)O,"nuclei count, normalised",[1]; [4],107%
same,"nuclei count, normalised",[1]; [6],103%
same,"p53-positive nuclei, normalised",[2]; concentration not given here,0.124% (inactive)
same,"p53-positive nuclei, normalised",[2]; [9],-0.0345%
N#CC(OC1OC(COC2OC(CO)C(O)C(O)C2O)C(O)C(O)C1O)c1ccccc1 (centres undefined),"nuclei count, normalised",[1]; [10],95.4%
same,"nuclei count, normalised",[1]; [11],89.1%
same,"p53-positive nuclei, normalised",[2]; [12],0.141% (inactive)
same,"p53-positive nuclei, normalised",[2]; [13],-0.0206%
Cc1ccc(-n2nccn2)c(C(=O)N2CCN(c3nc4cc(Cl)ccc4o3)CCC2C)c1 (centres undefined),"nuclei count, normalised",[1]; [10],71.4%
same,"nuclei count, normalised",[1]; [11],76.4%
same,"p53-positive nuclei, normalised",[2]; [12],0.0905% (inactive)
same,"p53-positive nuclei, normalised",[2]; [13],-0.163%
c1cc(N2CCNCC2)c2cnccc2c1,"nuclei count, normalised",[1]; [4],95.9%
same,"nuclei count, normalised",[1]; [6],98.3%
same,"p53-positive nuclei, normalised",[2]; concentration not given here,-0.118% (inactive)
same,"p53-positive nuclei, normalised",[2]; [9],-0.041%
CN(C)C(=S)SSC(=S)N(C)C,"nuclei count, normalised",[1]; [4],35.4%
same,"nuclei count, normalised",[1]; [6],24.2%
same,"p53-positive nuclei, normalised",[2]; concentration not given here,90.3% (active)
same,"p53-positive nuclei, normalised",[2]; [9],108%
Cc1sc2c(c1C)C(c1ccc(Cl)cc1)=NC(CC(=O)Nc1ccc(O)cc1)c1nnc(C)n1-2 (centres undefined),"nuclei count, normalised","[1]; measured here: cell number at 24 h, Library stock concentration: 80 uM",110%
same,"nuclei count, normalised","[1]; measured here: cell number at 24 h, Library stock concentration: 400 uM",120%
same,"nuclei count, normalised","[1]; measured here: cell number at 24 h, Library stock concentration: 2 mM",113%
same,"nuclei count, normalised",[1]; [10],119%
same,"nuclei count, normalised",[1]; [3],114%
same,"nuclei count, normalised","[1]; measured here: cell number at 48 h, Library stock concentration: 80 uM",108%
same,"nuclei count, normalised","[1]; measured here: cell number at 48 h, Library stock concentration: 400 uM",119%
same,"nuclei count, normalised","[1]; measured here: cell number at 48 h, Library stock concentration: 2 mM",111%
same,"nuclei count, normalised",[1]; [11],117%
same,"nuclei count, normalised",[1]; [5],109%
same,"p53-positive nuclei, normalised",[2]; Library stock concentration: 80 uM,0.0544% (inactive)
same,"p53-positive nuclei, normalised",[2]; Library stock concentration: 400 uM,0.0288% (inactive)
same,"p53-positive nuclei, normalised",[2]; Library stock concentration: 2 mM,3.49% (inactive)
same,"p53-positive nuclei, normalised",[2]; [12],3.67% (inactive)
same,"p53-positive nuclei, normalised",[2]; [7],9.67% (inactive)
same,"p53-positive nuclei, normalised","[2]; measured here: p53 positive nuclei at 24 h, Library stock concentration: 80 uM",0.123%
same,"p53-positive nuclei, normalised","[2]; measured here: p53 positive nuclei at 24 h, Library stock concentration: 400 uM",0.712%
same,"p53-positive nuclei, normalised","[2]; measured here: p53 positive nuclei at 24 h, Library stock concentration: 2 mM",19.6%
same,"p53-positive nuclei, normalised",[2]; [13],10.4%
same,"p53-positive nuclei, normalised",[2]; [8],46.6%
Cc1sc2c(c1C)C(c1ccc(Cl)cc1)=NC(CC(N)=O)c1nnc(C)n1-2 (centres undefined),"nuclei count, normalised","[1]; measured here: cell number at 24 h, Library stock concentration: 46 uM",103%
same,"nuclei count, normalised","[1]; measured here: cell number at 24 h, Library stock concentration: 278 uM",99.7%
same,"nuclei count, normalised","[1]; measured here: cell number at 24 h, Library stock concentration: 1.67 mM",85.4%
same,"nuclei count, normalised",[1]; [10],123%
same,"nuclei count, normalised",[1]; [3],90.1%
same,"nuclei count, normalised","[1]; measured here: cell number at 48 h, Library stock concentration: 46 uM",106%
same,"nuclei count, normalised","[1]; measured here: cell number at 48 h, Library stock concentration: 278 uM",102%
same,"nuclei count, normalised","[1]; measured here: cell number at 48 h, Library stock concentration: 1.67 mM",87.7%
same,"nuclei count, normalised",[1]; [11],122%
same,"nuclei count, normalised",[1]; [5],84.3%
same,"p53-positive nuclei, normalised",[2]; Library stock concentration: 46 uM,-0.111% (inactive)
same,"p53-positive nuclei, normalised",[2]; Library stock concentration: 278 uM,0.158% (inactive)
same,"p53-positive nuclei, normalised",[2]; Library stock concentration: 1.67 mM,12.8% (inactive)
same,"p53-positive nuclei, normalised",[2]; [12],3.31% (inactive)
same,"p53-positive nuclei, normalised",[2]; [7],25.8% (inactive)
same,"p53-positive nuclei, normalised","[2]; measured here: p53 positive nuclei at 24 h, Library stock concentration: 46 uM",-0.0163%
same,"p53-positive nuclei, normalised","[2]; measured here: p53 positive nuclei at 24 h, Library stock concentration: 278 uM",0.11%
same,"p53-positive nuclei, normalised","[2]; measured here: p53 positive nuclei at 24 h, Library stock concentration: 1.67 mM",27%
same,"p53-positive nuclei, normalised",[2]; [13],12.7%
same,"p53-positive nuclei, normalised",[2]; [8],46.3%
